Consider 40 compounds from PubChem BioAssay (Tox21).

Results filed as inconclusive are left out. Unmarked numbers belong to inactive results. The source made the active and inactive calls. The call rests on the fitted dose curve.
On the % scale 0 is the no-effect control and ±100 the full control effect; potency means the concentration at half of the fitted maximal effect.

Chain of Acetylcholinesterase (Homo sapiens) (P22303 whole entry, looked up): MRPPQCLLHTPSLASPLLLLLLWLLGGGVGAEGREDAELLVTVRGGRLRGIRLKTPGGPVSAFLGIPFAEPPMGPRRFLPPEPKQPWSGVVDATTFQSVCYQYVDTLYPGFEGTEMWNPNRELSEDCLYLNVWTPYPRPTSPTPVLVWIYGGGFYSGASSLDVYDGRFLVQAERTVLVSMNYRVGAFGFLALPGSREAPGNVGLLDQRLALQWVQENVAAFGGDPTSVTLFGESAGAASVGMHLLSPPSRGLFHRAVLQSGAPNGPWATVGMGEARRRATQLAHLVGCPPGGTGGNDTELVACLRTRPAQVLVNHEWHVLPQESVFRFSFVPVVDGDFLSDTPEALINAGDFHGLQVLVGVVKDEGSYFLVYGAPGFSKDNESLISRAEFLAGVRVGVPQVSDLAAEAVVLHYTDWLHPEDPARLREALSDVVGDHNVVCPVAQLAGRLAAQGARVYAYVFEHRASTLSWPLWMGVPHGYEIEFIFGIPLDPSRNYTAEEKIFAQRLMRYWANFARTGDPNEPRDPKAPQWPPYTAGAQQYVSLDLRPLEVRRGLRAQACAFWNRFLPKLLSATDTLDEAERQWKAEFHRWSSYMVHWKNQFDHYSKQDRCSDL

For the experiment, the target named is Acetylcholinesterase (Homo sapiens) (UniProt P22303). The experiment can be described thus: Acetylcholinesterase (AChE) small molecule antagonists: colormetric cell-based qHTS assay (AID 1347395). Further: nearly all actives have a fitted effect of over 30% in size. The conditions noted are these: SH-SY5Y cells AChE activity, colorimetric (Ellman); series mostly up to 115 µM; activity, negative = inhibition: at the top concentration. An excerpt:
National Center for Advancing Translational Sciences [NCATS]
Division of Preclinical Innovation [DPI]
U.S. Environmental Protection Agency [EPA]
National Institutes of Environmental Health Sciences [NIEHS]
National Toxicology Program [NTP]
U.S. Food and Drug Administration [FDA]
Acetylcholinesterase (AChE) is the primary cholinesterase in the body that hydrolyzes a key neurotransmitter, acetylcholine. Inhibition of AChE activity can lead to neurotoxicity. The known inhibitors include organophosphorous pesticides (OP), chemical warfare agents, drugs, and various phytochemicals.
A homogenous cell-based assay using the Amplite Colormetric acetylcholinesterase assay kit (AAT Bioquest, Sunnyvale, CA) was used to evaluate the chemicals in the Tox21 10K library that inhibit AChE activity. The assay uses 5, 5-dithiobis-(2-nitrobenzoic acid) (DTNB) to quantify the thiocholine produced from the hydrolysis of acetylthiocholine by AChE from the SH-SY5Y cells.
Tox21 Assay Protocol Summary:
For the cell-based AChE assay, 2,000 SH-SY5Y cells in 4 uL/well were dispensed into black, clear-bottom 1536-well plates using a Multidrop Combi dispenser (Thermo Scientific, MA). The assay plates were incubated overnight at 37 C to allow cells to attach to the wells, followed by the transfer of 23 nL of compound or DMSO (vehicle control) by a Pintool Station (Wako Automation, CA). The plates were incubated for 30 min at 37 C and 5% CO2, followed by the addition of 4 uL of detection cocktail solution (DTNB, acetylthiocholine) into each well using a Flying Reagent Dispenser (Beckman Coulter, CA) and then 90 min incubation at 37 C.
(In general: In qHTS, concentration-response curves come from the screen itself.)
For `Cc1c([N+](=O)[O-])c(C)c([N+](=O)[O-])c(C(C)(C)C)c1[N+](=O)[O-]`, the “activity, negative = inhibition” value is -11.6%.
With `CCCCON=O`, the “activity, negative = inhibition” value is -0.286%.
As to `Nc1ccc(Cl)cc1C(=O)c1ccccc1F`, the “activity, negative = inhibition” value is 2.39% [at 52.9 µM].
On the same count and under the same terms, as for `CCCCCON=O`, the figure is -0.522%; as for `CSSC`, 3.02%.
As for `CCOP(=O)(OCC)Oc1cc(C)nc(C(C)C)n1`, the Potency was 0.142 µM (active).
For `CC(O)C(=O)[O][Hg][c]1ccccc1` (stereo not given), the “activity, negative = inhibition” value is 0.316%.
On to `C[C@]12CC[C@H]3[C@@H](CCC4=CC(=O)CC[C@@H]43)[C@@H]1CC[C@@H]2OC(=O)CCc1ccco1`, for which the “activity, negative = inhibition” value is -0.28% [at 52.9 µM].
Turning to `CN1C(=O)[C@@H](NC(=O)c2cc3ccccc3[nH]2)N=C(c2ccccc2)c2ccccc21`, the “activity, negative = inhibition” value is 2.84% [at 52.9 µM].
In the case of `C=CCOC(=O)c1ccccc1N`, the “activity, negative = inhibition” value was -2.3%.
As for `CCNS(=O)(=O)C(F)(F)C(F)(F)C(F)(F)C(F)(F)C(F)(F)C(F)(F)C(F)(F)C(F)(F)F`, the “activity, negative = inhibition” value was -0.432%.
On to `O=C1C2(Cl)C3(Cl)C4(Cl)C(Cl)(Cl)C5(Cl)C3(Cl)C1(Cl)C5(Cl)C24Cl` (stereo not given), for which the Potency result is “inactive”.
For the compound `Oc1cc(Cl)cc(Cl)c1`, the “activity, negative = inhibition” value was 0.825%.
On to `C[C@]12C/C(=C/O)C(=O)C[C@@H]1CC[C@@H]1[C@@H]2CC[C@@]2(C)[C@H]1CC[C@]2(C)O`, for which the Potency result is “inactive”.
`N#Cc1ccc(N(CC(N)=O)CC(F)(F)F)cc1C(F)(F)F`: the “activity, negative = inhibition” value is 1.59%.
With `CCCCC(CC)COC(=O)c1ccccc1C(=O)OCC(CC)CCCC` (stereo not given), the “activity, negative = inhibition” value is -3.89%.
Consider `CC1(C)C(C=C(Cl)Cl)C1C(=O)OC(C#N)c1ccc(F)c(Oc2ccccc2)c1` (stereo not given), for which the “activity, negative = inhibition” value was 4.28%.
Same read-out and setting: the value for `c1ccc2nc(N3CCNCC3)ccc2c1` was 4.29% [at 52.9 µM].
`CC(Cl)CCl` (stereo not given): the “activity, negative = inhibition” value was 1.42%.
For the compound `O=c1c2ccccc2c(=O)c2c1cc(Cl)c1[nH]c3c([nH]c12)c(Cl)cc1c(=O)c2ccccc2c(=O)c13`, the “activity, negative = inhibition” value was 1.28%.
On the same count and under the same terms, as for `Oc1ccc(Cl)c(Cl)c1`, the figure is 1.14%.
Regarding `c1ccc(N=NNc2ccccc2)cc1`, the Potency result is “inactive”.
On to `CC(C)[C@@H](Nc1ccc(C(F)(F)F)cc1Cl)C(=O)OC(C#N)c1cccc(Oc2ccccc2)c1` (stereo not given in full), for which the “activity, negative = inhibition” value was 3.16%.
Consider `Nc1ccc(N=Nc2ccccc2)cc1`, for which the “activity, negative = inhibition” value was 16.1%.
The same measure, in the same setting: as for `CC#C[C@]1(O)CC[C@H]2[C@@H]3C[C@H](C)C4=CC(=O)CC[C@]4(C)[C@H]3CC[C@@]21C`, the figure is -0.424% [at 52.9 µM]; as for `CN(C)CCc1c[nH]c2ccccc12`, -0.82%.
Still for that read-out and setting: the value for `C=C(C)C(=O)[O][Sn]([CH2]CCC)([CH2]CCC)[CH2]CCC` was 1.87%.
Turning to `COP(=S)(OC)Oc1ccc([N+](=O)[O-])c(C)c1`, the Potency is 35.6 µM (active).
In the case of `CNC(=O)/C=C(\C)OP(=O)(OC)OC`, the Potency is 39.9 µM (active).
In the case of `O.O.O.O=C([O-])[C@H]([O-])[C@@H]([O-])C(=O)[O-].O=C([O-])[C@H]([O-])[C@@H]([O-])C(=O)[O-].[K+].[K+].[Sb+3].[Sb+3]`, the “activity, negative = inhibition” value is -0.381%.
In the case of `N#Cc1c[nH]cc1-c1cccc2c1OC(F)(F)O2`, the “activity, negative = inhibition” value was -0.0257%.
Take `O=C(N[C@@H]1N=C(c2ccccc2F)c2cccc3c2N(CC3)C1=O)c1cc2ccccc2[nH]1`: the “activity, negative = inhibition” value is -1.59% [at 52.9 µM].
The same measure, in the same setting: the value for `CN/C(=N\[N+](=O)[O-])NCc1cnc(Cl)s1` was -0.162%.
Still for that read-out and setting: the value for `CCN(CC)CCc1c[nH]c2ccccc12` was 3.37%; that for `CC(C)N(C(=O)SC/C(Cl)=C/Cl)C(C)C` was 2.54%; that for `CCC(C)Nc1c([N+](=O)[O-])cc(C(C)(C)C)cc1[N+](=O)[O-]` (stereo not given) was -2.29%.
Still for that read-out and setting: as for `CCN(CC)CCN1C(=O)CN=C(c2ccccc2F)c2cc(Cl)ccc21`, the figure is -0.841% [at 52.9 µM]; as for `C=CCBr`, -2.88%; as for `CC(C)Br`, 0.874%.
In the case of `O=C(NC(=O)c1ccccc1Cl)Nc1ccc(OC(F)(F)F)cc1`, the “activity, negative = inhibition” value was -0.55%.
